# Most compounds without a hit are left out; they make up all but 4.5% or so of the library.
# NALP3 yeast inh: blocks the NALP3 inflammasome reconstituted in yeast; inhibition, % at 10 µM; 330,000 tested, 0.39% active; Yeast reconstituted NLRP3/ASC/caspase-1, beta-gal luminescence, 24 h;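 active means inhibition of 50% or more; inactive means inhibition below 50%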
# tim10-1 inh: inhibits growth of tim10-1 mutant yeast; S. cerevisiae tim10-1 ts strain growth, BacTiter-Glo, 24 h; inhibition, % at 20 µM; 330,000 tested, 2.2% active; AID 463190;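 active means inhibition of at least 40%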;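 further: mutant grown at 25 °C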
# SKKanGAS inh: blocks kanamycin growth of S. pyogenes SKKanGAS strain; BacTiter-Glo, 6 h; inhibition, % at 7.5 µM; 300,000 tested, 1.3% active; AID 1662;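 active means mean replicate score, as percent of positive control median, at least 50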;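 further: strain carries kanamycin resistance gene driven by streptokinase promoter and grows in 40 µg/ml kanamycin; loss of luminescence reflects streptokinase promoter inhibition or plain growth inhibition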
# tim23-1 inh: growth inhibitors of tim23-1 mutant yeast. S. cerevisiae tim23-1 growth, BacTiter-Glo luminescence, 24 h. inhibition, % at 20 µM. 330,000 tested, 1.3% active;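 active means growth inhibition of the mutant yeast at or above 50%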;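 further: temperature-sensitive mutant grown at 25 °C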
# TIM10 inh: TIM10 yeast growth inhibition; S. cerevisiae TIM10 strain growth, BacTiter-Glo luminescence, 24 h; inhibition, % at 10 µM; 330,000 tested, 1.4% active;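 active means inhibition of 40% or more at the single tested concentration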;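 further: wild-type TIM10 isogenic control strain grown at permissive 25 °C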
# PfHsp90 yeast 2: reduces growth (ATP signal) of yeast expressing P. falciparum Hsp90. S. cerevisiae expressing PfHsp90, BacTiter-Glo ATP, 48 h; yeast lacking PDR1 and PDR3 efflux regulators. inhibition, % at 9.4 µM. 310,000 tested, 0.32% active. AID 504621;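 active means every replicate shows inhibition above about 80%, whatever the replicate mean, limit read from the data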
# tim10-1 confirm: tim10-1 yeast growth inhibition, confirmed; S. cerevisiae tim10-1 ts strain growth, BacTiter-Glo, 24 h; 7,400 tested, 56% active; inhibition, % at 20 µM; shares compounds with tim10-1 inh;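 active means inhibition of yeast growth at or above a set limit in either of two repeat tests at 20 µM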;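 further: tim10-1 mutant grown at permissive 25 °C to find synthetic lethal compounds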
# A number is an active result; 0 = inactive; - = not tested or not shown.
SMILES,NALP3 yeast inh,tim10-1 inh,SKKanGAS inh,tim23-1 inh,TIM10 inh,PfHsp90 yeast 2,tim10-1 confirm
COC(=O)/C=C/c1ccccc1CN1[C@@H](CC(=O)OC)c2ccccc2S1(=O)=O,0,0,-,0,0,0,-
CCOC(=O)N1CCN(c2cc3[nH]c(=S)[nH]c3cc2F)CC1,0,0,0,0,0,0,-
COc1cccc(-c2nc(=S)c3c(n2Cc2ccco2)CCCC3)c1,0,42.0,0,0,0,0,40.1
N=C(N)N=Nc1c(O)[nH]c2ccc(Br)cc12,0,0,0,0,0,0,-
O=C(CN1C(=O)NC2(CCCCC2)C1=O)Nc1cc(C(F)(F)F)ccc1N1CCOCC1,0,0,-,0,0,0,-
O=C(/C(N=Nc1cccc(C(F)(F)F)c1)=C(/O)c1cccs1)C(F)(F)F,0,40,0,0,0,0,31
COc1ccc(C(=O)Oc2cc(N)n(S(=O)(=O)c3ccc(C)cc3)n2)cc1,0,0,0,0,0,0,-
Oc1ccc2ccccc2c1N=Nc1ccccc1F,0,0,0,0,0,0,-
CC(C)(C)OC(=O)CN1c2cccc3cccc(c23)S1(=O)=O,0,0,0,0,0,0,-
CC(=O)Nc1nc2ccccc2n1Cc1ccccc1C,0,46,0,0,0,0,0
O=C(CN1CCC(n2nnc3cc(C(F)(F)F)ccc32)CC1)N1CCc2ccccc21,0,46,0,0,0,0,36
COC(=O)C(Cc1ccccc1)NC(=O)CNC(=O)c1ccc(Br)cc1 (centres undefined),0,0,0,0,0,0,-
Cc1cccc(C)c1OCC(O)Cn1c2ccccc2c2ccccc21 (centres undefined),0,45,88,0,0,-,0
O=c1c2ccccc2nc(/C=C/c2ccc([N+](=O)[O-])cc2)n1CCCO,0,0,0,0,0,0,-
O=C(COC(=O)c1ccc(O)cc1)Nc1ccccc1,0,0,0,0,0,0,-
COc1cccc(CNC(=O)CCCn2nc(C)c3c(C)n(-c4ccc(C)cc4)nc3c2=O)c1OC,0,44.9,0,0,0,0,0
CCOCCn1c(CN2CCN(C(c3ccccc3)c3ccccc3)CC2)nc2c1c(=O)n(C)c(=O)n2C,0,0,0,0,0,0,-
Cc1cccc(N=Nc2c(C)[nH]n(C(N)=S)c2=O)c1C,0,0,0,0,0,-,-
COC(=O)c1cccc(Nc2cc(C)nc(-c3ccccc3O)n2)c1,0,62,0,0,0,0,35
CC(NC(=O)CNC(=O)c1sc2ccccc2c1Cl)c1ccc(S(N)(=O)=O)cc1 (centres undefined),0,0,0,0,0,-,-
Cc1cc(Cl)cc(Cl)c1OCC(=O)NCc1ccco1,0,50,0,0,0,0,40
CN1CCN(c2c(F)cc3c(=O)c(C(=O)O)cn4c3c2SCC4)CC1,0,0,0,0,0,0,-
CSc1ccc(C#N)cc1NC(=O)c1cccnc1Cl,0,0,0,0,0,0,-
O=C(c1ccccc1)c1ccc(OCC(=O)N2CCOCC2)cc1,0,0,0,0,0,0,-
CCOC(=O)C1=C(C)NC(=S)N(C(C)=O)C1c1ccc(OC)c(OC)c1 (centres undefined),0,0,0,0,0,0,-
SMILES,NALP3 yeast inh,tim10-1 inh,SKKanGAS inh,tim23-1 inh,TIM10 inh,PfHsp90 yeast 2,tim10-1 confirm
CCNc1ccc(Br)cc(C(=O)/C=C/c2c(Cl)cccc2Cl)c1=O,0,55,0,0,0,0,49
Cc1ccc(C)c(N2CCN(C(=O)c3ccc(CS(=O)Cc4ccc(Cl)cc4)o3)CC2)c1 (centres undefined),0,46,0,0,0,0,0
CNS(=O)(=O)c1cn(CC(=O)NCc2ccccc2OC)cc1S(=O)(=O)NC,0,0,0,0,0,0,-
O=C(NC(=S)NC1CCS(=O)(=O)C1)c1ccccc1 (centres undefined),0,0,0,0,0,0,-
O=C(Nc1c(Cl)ccc2nsnc12)c1ccc([N+](=O)[O-])o1,0,51.6,0,0,0,0,33.4
COc1ccc(CNn2cnnc2)c(O)c1,0,0,0,0,0,0,-
CCOC(=O)c1ccc(NC(=O)c2cccc3c2C(=O)N(CC2CCCO2)C3)cc1 (centres undefined),0,47,0,0,0,0,43
COc1ccc(NC(=O)N(C)C[C@H]2Oc3ccc(NS(=O)(=O)c4c(C)noc4C)cc3C(=O)N([C@H](C)CO)C[C@@H]2C)cc1,0,0,-,0,0,0,-
COc1cccc(C(=O)O/N=C(\N)c2ccc([N+](=O)[O-])cc2)c1,0,0,0,0,0,0,-
CC(C)Oc1ccccc1C1Nc2ccccc2C(=O)N1c1ccc2c(c1)OCCO2 (centres undefined),0,46,0,0,0,0,0
Cc1ccc(C)c(N2CCN(C(=O)CCC(=O)Nc3nnc(C(F)(F)F)s3)CC2)c1,0,55,0,0,0,0,0
N#Cc1c(N2CCCCC2)nc(N)c2c(N)nc3c(c12)CC(c1ccccc1)O3 (centres undefined),0,41,0,0,0,0,0
O=c1[nH]c2ccccc2cc1CN(CC1CCCO1)S(=O)(=O)c1ccccc1 (centres undefined),0,0,0,0,0,0,-
Cc1ccc(-n2ncc3c(NCc4cccnc4)ncnc32)cc1C,0,43,0,0,0,0,0
O=c1nc(/C=C/c2ccc(-c3ccc(F)cc3)o2)cc(C(F)(F)F)[nH]1,0,47.2,0,0,0,-,31.0
COc1ccc(CC(=O)NCCc2ccc(Cl)cc2Cl)cc1,0,40,0,0,0,0,0
Cc1cc(C)c(C#N)c(SCC(=O)c2cccs2)n1,0,44,0,0,0,-,0
O=C(C1CCCN(S(=O)(=O)c2cccc3nsnc23)C1)N1CCc2ccccc21 (centres undefined),0,40.5,0,0,0,0,36.6
CCOC(=O)c1c(OCC)[nH]c2c1cc(O)c1ccccc12,0,43,0,0,0,0,41
Cc1ccc(-n2nc3cc(C)c(N)cc3n2)cc1,0,41,0,0,0,0,0
c1ccc2c(c1)ccc1nnc(SCc3ccc4c(c3)OCO4)n12,0,42,0,0,0,0,0
CCOC(=O)N1CCN(C2=C(NS(=O)(=O)c3ccc(C)cc3)C(=O)c3ccccc3C2=O)CC1,0,49,0,0,0,0,0

# Bioassay records: PubChem, several laboratories
